Data taken from PubChem BioAssay (NCI).
The panel holds about 83,000 compounds, 20% with a hit somewhere; the sample as a whole holds those more often.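 Growth was measured after 48 h exposure to one concentration of compound in 96-well plates. Values under 10 count as active.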 Active and inactive are the calls of the source.

Assays:
Test in all cases: NCI-60 one-dose screen, 48 h (100 = growth as untreated, 0 = no growth, -100 = all killed)
SR leukemia = conditions: 10 µM unless noted
RPMI-8226 leukemia = conditions: 10 µM unless noted
OVCAR-8 ovarian = conditions: 10 µM unless noted
OVCAR-5 ovarian = conditions: 10 µM unless noted
OVCAR-4 ovarian = conditions: 10 µM unless noted
SK-OV-3 ovarian = conditions: 10 µM unless noted
IGROV1 ovarian = conditions: 10 µM unless noted
OVCAR-3 ovarian = conditions: 10 µM unless noted
HS 578T breast = conditions: 10 µM
NCI/ADR-RES ovarian = conditions: 10 µM unless noted
T-47D breast = conditions: 10 µM unless noted
BT-549 breast = conditions: 10 µM unless noted
MDA-MB-435 melanoma = conditions: 10 µM unless noted
SW-620 colon = conditions: 10 µM unless noted
MCF7 breast = conditions: 10 µM unless noted
HCT-116 colon = conditions: 10 µM unless noted
HCC-2998 colon = conditions: 10 µM
KM12 colon = conditions: 10 µM unless noted

Measured: growth

CCN(CCN(C)C)C(=O)CNCc1cc(C(N)=O)ccn1
inactive: SR leukemia 93% | RPMI-8226 leukemia 96.1% | OVCAR-8 ovarian 89.9% | OVCAR-5 ovarian 101% | OVCAR-4 ovarian 109% | SK-OV-3 ovarian 96.4% | IGROV1 ovarian 109% | OVCAR-3 ovarian 119% | HS 578T breast 108% | NCI/ADR-RES ovarian 104% | T-47D breast 104% | BT-549 breast 102% | MDA-MB-435 melanoma 110% | SW-620 colon 109% | MCF7 breast 96.1% | HCT-116 colon 94.4% | HCC-2998 colon 94.2% | KM12 colon 101%

COc1cc2c(c(OC)c1)C1c3ccccc3NC(=O)N1CC2 (stereo unspecified)
inactive: SR leukemia 13.2% | RPMI-8226 leukemia 16.4% | OVCAR-8 ovarian 44.3% | OVCAR-5 ovarian 48.6% | OVCAR-4 ovarian 50.4% | SK-OV-3 ovarian 52.8% | IGROV1 ovarian 60.2% | HS 578T breast 16.4% | T-47D breast 44% | BT-549 breast 50.3% | SW-620 colon 20.5% | MCF7 breast 18.1% | HCT-116 colon 30.6% | HCC-2998 colon 53.4% | KM12 colon 26.2%
active: OVCAR-3 ovarian -6.26% | NCI/ADR-RES ovarian 1.85% | MDA-MB-435 melanoma -48.8%

COc1ccc(-n2c(=O)c3ccccc3n(Cc3ccc(C(=O)NO)cc3)c2=O)cc1
inactive: RPMI-8226 leukemia 12% | OVCAR-5 ovarian 58.4% | OVCAR-4 ovarian 17.1% | SK-OV-3 ovarian 28.3% | IGROV1 ovarian 14.4% | HS 578T breast 56.9% | NCI/ADR-RES ovarian 70.2% | BT-549 breast 36.2% | MCF7 breast 25.9% | HCC-2998 colon 34%
active: SR leukemia 7.16% | OVCAR-8 ovarian -0.914% | OVCAR-3 ovarian 8.92% | T-47D breast 5.48% | MDA-MB-435 melanoma -84.2% | SW-620 colon -27.3% | HCT-116 colon -19.9% | KM12 colon -32.9%

CC(C)[C@@H](C)/C=C/[C@@H](C)[C@H]1CCC2=C3C=CC4=CC(=O)CC[C@]4(C)[C@H]3CC[C@@]21C
inactive: SR leukemia 70.8% | RPMI-8226 leukemia 66% | OVCAR-8 ovarian 91.1% | OVCAR-5 ovarian 105% | OVCAR-4 ovarian 101% | SK-OV-3 ovarian 105% | IGROV1 ovarian 110% | OVCAR-3 ovarian 116% | HS 578T breast 108% | NCI/ADR-RES ovarian 101% | T-47D breast 91.3% | BT-549 breast 102% | MDA-MB-435 melanoma 103% | SW-620 colon 109% | MCF7 breast 93.6% | HCT-116 colon 93% | HCC-2998 colon 112% | KM12 colon 104%

COc1ccc2c(CCc3ccc(Cl)cc3)c3[n+](cc2c1OC)CCc1cc2c(cc1-3)OCO2
inactive: SR leukemia 33.8% | RPMI-8226 leukemia 20.7% | OVCAR-8 ovarian 51% | OVCAR-5 ovarian 86.2% | OVCAR-4 ovarian 24.4% | SK-OV-3 ovarian 75.2% | IGROV1 ovarian 40.8% | OVCAR-3 ovarian 44.2% | HS 578T breast 79.6% | NCI/ADR-RES ovarian 101% | T-47D breast 24.9% | BT-549 breast 18.5% | SW-620 colon 73.2% | MCF7 breast 60.4% | HCT-116 colon 36.5% | HCC-2998 colon 36.2% | KM12 colon 34.4%
active: MDA-MB-435 melanoma 1.77%

COc1ccc(C2CC(=O)c3c(O)c(OC)c(OC)c(OC)c3O2)c(O)c1 (stereo unspecified)
inactive: SR leukemia 23% | RPMI-8226 leukemia 32.7% | OVCAR-8 ovarian 36.5% | OVCAR-5 ovarian 54.2% | OVCAR-4 ovarian 48.9% | SK-OV-3 ovarian 42.9% | IGROV1 ovarian 46.3% | HS 578T breast 36.5% | T-47D breast 57.8% | BT-549 breast 60.6% | SW-620 colon 26.2% | MCF7 breast 32.5% | HCT-116 colon 10.2% | HCC-2998 colon 15.9% | KM12 colon 19.9%
active: OVCAR-3 ovarian 0.132% | NCI/ADR-RES ovarian 4.44% | MDA-MB-435 melanoma -33.7%

Nc1c2c(c(O)c3c1=C(CO)C=N3)=NCCS2=O (stereo unspecified)
inactive: RPMI-8226 leukemia 20.7% | SK-OV-3 ovarian 77%
active: SR leukemia 3.82% | OVCAR-8 ovarian -18.8% | OVCAR-5 ovarian -61.6% | OVCAR-4 ovarian -96.7% | IGROV1 ovarian -15.2% | OVCAR-3 ovarian -51.5% | HS 578T breast 1.72% | NCI/ADR-RES ovarian 0.866% | T-47D breast -42.6% | BT-549 breast -74.4% | MDA-MB-435 melanoma -82.7% | SW-620 colon -18% | MCF7 breast -50.6% | HCT-116 colon -49.3% | HCC-2998 colon -87.8% | KM12 colon -27.7%

Nc1c2c(c(O)c3c1=C(CO)C=N3)=NCCS2
active: SR leukemia 3% | RPMI-8226 leukemia -30.8% | OVCAR-8 ovarian -46.4% | OVCAR-5 ovarian -70.5% | OVCAR-4 ovarian -95.3% | SK-OV-3 ovarian -90.9% | IGROV1 ovarian -64.3% | OVCAR-3 ovarian -62.3% | HS 578T breast 5.57% | NCI/ADR-RES ovarian -24.8% | T-47D breast -42.5% | BT-549 breast -95.9% | MDA-MB-435 melanoma -82% | SW-620 colon -76% | MCF7 breast -50.8% | HCT-116 colon -90.7% | HCC-2998 colon -94.2% | KM12 colon -70.4%

CNC(=O)c1cc(Oc2ccc3nc(NC(=O)Nc4ccc(Cl)c(C(F)(F)F)c4)sc3c2)ccn1
inactive: SR leukemia 22.6% | RPMI-8226 leukemia 61.4% | OVCAR-5 ovarian 30.8% | SK-OV-3 ovarian 12.7% | IGROV1 ovarian 56.8% | NCI/ADR-RES ovarian 11.4% | BT-549 breast 17.4% | MDA-MB-435 melanoma 12.9% | SW-620 colon 21.5% | MCF7 breast 20.8% | HCC-2998 colon 46.6% | KM12 colon 29.8%
active: OVCAR-8 ovarian -11.1% | OVCAR-4 ovarian -34% | OVCAR-3 ovarian -61.1% | HS 578T breast -16.1% | T-47D breast -2.44% | HCT-116 colon -22%

COc1ccc(-c2nc(N)ncc2Oc2ccccc2OC)c(O)c1
inactive: SR leukemia 27.9% | RPMI-8226 leukemia 25.7% | OVCAR-8 ovarian 35.6% | OVCAR-5 ovarian 60.2% | OVCAR-4 ovarian 75.7% | SK-OV-3 ovarian 24.8% | IGROV1 ovarian 48.7% | HS 578T breast 36.2% | NCI/ADR-RES ovarian 17.9% | T-47D breast 35.5% | BT-549 breast 36% | SW-620 colon 20.6% | MCF7 breast 23.4% | HCT-116 colon 15.9% | HCC-2998 colon 50.6% | KM12 colon 29.5%
active: OVCAR-3 ovarian -4.77% | MDA-MB-435 melanoma -16.6%

N#Cc1c(-c2ccc(C(F)(F)F)cc2)c(F)c(NCCC2CCC(O)C2)n2c1nc1ccccc12 (stereo unspecified)
inactive: RPMI-8226 leukemia 49.5% | OVCAR-8 ovarian 45.4% | OVCAR-5 ovarian 88.7% | OVCAR-4 ovarian 69.9% | SK-OV-3 ovarian 43.2% | IGROV1 ovarian 50.2% | OVCAR-3 ovarian 79.9% | HS 578T breast 86.8% | NCI/ADR-RES ovarian 37.9% | T-47D breast 67.9% | BT-549 breast 30.1% | MDA-MB-435 melanoma 84.1% | SW-620 colon 55.6% | MCF7 breast 46.2% | HCT-116 colon 30.7% | HCC-2998 colon 80.7% | KM12 colon 57.9%
active: SR leukemia 9.1%

COc1cc(-c2nc(C(=O)NCC(=O)O)nn2-c2ccc(Cl)cc2)cc(OC)c1OC
inactive: SR leukemia 106% | RPMI-8226 leukemia 99% | OVCAR-8 ovarian 102% | OVCAR-5 ovarian 105% | OVCAR-4 ovarian 105% | SK-OV-3 ovarian 98.7% | IGROV1 ovarian 105% | OVCAR-3 ovarian 107% | HS 578T breast 106% | NCI/ADR-RES ovarian 105% | T-47D breast 99.5% | BT-549 breast 106% | MDA-MB-435 melanoma 108% | SW-620 colon 108% | MCF7 breast 96.3% | HCT-116 colon 103% | HCC-2998 colon 100% | KM12 colon 96.3%

Cc1cc(C)n(CC(=O)Nc2ccc(-c3nc4ccccc4s3)cc2)n1
inactive: SR leukemia 99.4% | RPMI-8226 leukemia 97.2% | OVCAR-8 ovarian 99.7% | OVCAR-5 ovarian 105% | OVCAR-4 ovarian 97.8% | SK-OV-3 ovarian 114% | IGROV1 ovarian 97.4% | OVCAR-3 ovarian 101% | HS 578T breast 113% | NCI/ADR-RES ovarian 103% | T-47D breast 93.3% | BT-549 breast 115% | MDA-MB-435 melanoma 107% | SW-620 colon 113% | MCF7 breast 26.6% | HCT-116 colon 107% | HCC-2998 colon 92.9% | KM12 colon 100%

Cc1cc(N(CCNc2ccnc3cc(Cl)ccc23)Cc2cccs2)nc(Cl)n1
inactive: OVCAR-8 ovarian 11.5% | OVCAR-5 ovarian 12.8% | KM12 colon 34%
active: SR leukemia -22.9% | RPMI-8226 leukemia -23.2% | OVCAR-4 ovarian -51.3% | SK-OV-3 ovarian -48.8% | IGROV1 ovarian -1.29% | OVCAR-3 ovarian -77.4% | HS 578T breast -5.93% | NCI/ADR-RES ovarian -2.82% | T-47D breast -34.3% | BT-549 breast -55.4% | MDA-MB-435 melanoma -1.48% | SW-620 colon 2.77% | MCF7 breast 5.64% | HCT-116 colon -85% | HCC-2998 colon -14.3%

CC(C)(C)C(=O)OCOP(=O)(OCOC(=O)C(C)(C)C)C1CCCN(OC(=O)c2ccccc2)C1=O (stereo unspecified)
inactive: OVCAR-5 ovarian 65.5% | OVCAR-4 ovarian 31.9% | SK-OV-3 ovarian 20.6% | T-47D breast 13.8% | MDA-MB-435 melanoma 45.2% | SW-620 colon 45.1% | HCT-116 colon 13% | HCC-2998 colon 25.2%
active: SR leukemia 7.15% | RPMI-8226 leukemia -30.8% | OVCAR-8 ovarian 7.36% | IGROV1 ovarian 5.28% | OVCAR-3 ovarian 7.34% | HS 578T breast 8% | NCI/ADR-RES ovarian 3.76% | BT-549 breast 7.84% | MCF7 breast 0.983% | KM12 colon 5.57%

CCN1CCN(c2nc(C)cc(N(CCNc3ccnc4cc(Cl)ccc34)Cc3ccc4c(c3)OCO4)n2)CC1
active: SR leukemia -35.2% | RPMI-8226 leukemia -30.4% | T-47D breast -51.7% | MDA-MB-435 melanoma -72.5% | SW-620 colon 3.4% | HCC-2998 colon -29.8%
inactive: OVCAR-8 ovarian 16.1% | OVCAR-5 ovarian 78.2% | OVCAR-4 ovarian 34.1% | SK-OV-3 ovarian 74.8% | IGROV1 ovarian 42.7% | OVCAR-3 ovarian 20.9% | HS 578T breast 22.1% | NCI/ADR-RES ovarian 36.4% | BT-549 breast 21.5% | MCF7 breast 23.8% | HCT-116 colon 10.3% | KM12 colon 55.9%

Cc1cc(N2CCOCC2)nc(N(CCNc2ccnc3cc(Cl)ccc23)Cc2cccs2)n1
inactive: OVCAR-5 ovarian 83.2% | OVCAR-4 ovarian 14.2% | SK-OV-3 ovarian 61.5% | IGROV1 ovarian 35.1% | NCI/ADR-RES ovarian 34.1% | SW-620 colon 19.5% | MCF7 breast 18.2% | KM12 colon 26.4%
active: SR leukemia -13% | RPMI-8226 leukemia -11.9% | OVCAR-8 ovarian 8.53% | OVCAR-3 ovarian -73.9% | HS 578T breast 5.37% | T-47D breast -29.6% | BT-549 breast -16.3% | MDA-MB-435 melanoma -1.4% | HCT-116 colon -25.1% | HCC-2998 colon -12.7%
